This is part of a sample that, as a whole, favours compounds with a hit. Of some 79,000 tested, about 15% had one in any assay. Values without a mark were called inactive. Active and inactive are the calls of the source. No stated cut-off is given here; in the data, active means growth inhibition above about 70%; inactive means the rest. Where a SMILES comes first, the peptide text is derived from it. The star is where a group is joined. Cbz = O=C(OCc1ccccc1)*
Experiment: NCI Yeast Anticancer Drug Screen. Data for the rad50 strain (AID 155);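 further: 0% = growth of vehicle-only cultures of the same strain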
Settings: S. cerevisiae rad50 strain growth inhibition; at 50.0 µM; hits give high values
Method in brief: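 Relative growth inhibition (compound vs vehicle) was measured in yeast with a defined repair-gene alteration.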

SMILES | growth inhibition
CC(O)(C#Cc1ccccc1)c1nc2ccccc2s1 (configuration not stated) | 1.2%
CCc1ccc[n+](CCc2c[nH]c3ccccc23)c1 | -13%
O=C(O)C(Cc1cccs1)C(=O)OCCc1ccccc1 (configuration not stated) | -4.95%
COc1ccc(NC(=S)NN=C(C)c2cccc(C(C)=NNC(=S)Nc3ccc(OC)cc3)n2)cc1 | -26.1%
O=[N+]([O-])c1ccc(CCCCCc2ccccc2)cc1 | -6.15%
CC1=Nc2cc(C)c(C)cc2N2C1=CC1=C(C(=O)c3cc4ccccc4cc3C1=O)C2C (configuration not stated) | 16%
CCCCCOc1ccc(C2=C(c3ccccc3)C(=O)C(c3ccccc3)=C2c2ccccc2)cc1 | 40.4%
CC(C)=C1CCC(CN2CCCC2)C1=O (configuration not stated) | 20.1%
Cc1[nH]c2ccccc2c1C(c1ccccc1O)c1c(C)[nH]c2ccccc12 | 20.6%
O=C1O/C(=C/c2ccc(O)cc2)c2ccccc21 | 0.9%
CN(c1ccccc1)c1nc(=[N+](C)C)ss1 | 35.4%
CCN(CC)CCOCCO | -8.6%
O=C(CC(=O)CC(O)(C(F)(F)F)C(F)(F)F)CC(O)(C(F)(F)F)C(F)(F)F | 73.1% (active)
O=C(O)C(CO)NC(=O)C1CCCN1C(=O)OCc1ccccc1 (stereo not drawn) (Cbz-Pro-Ser-OH; configuration not given here) | -1.95%
CCOC(CN(Cc1ccccc1)CC(OCC)OCC)OCC | 12.7%
COc1cccc(NC(=O)CC(=O)N2N=C(n3ccc4ccccc43)CC2c2ccccc2)c1 (configuration not stated) | -36.3%
CC(=O)c1cccc(C(C)=O)c1N=Cc1ccc(Cl)cc1 | -30.3%
O=S(=O)(Cl)C1c2ccccc2-c2ccccc21 | 22.4%
CCCCCC/C(C=O)=C\c1ccccc1 | 31.8%
O=S(=O)(O/C(=C(\OS(=O)(=O)C(F)(F)F)c1ccccc1)c1ccccc1)C(F)(F)F | 6.9%
C=CCNCc1cc(Cl)cc(Cl)c1O | -8.35%
CC(=O)N(CCc1ccccc1)C(C)(C#N)c1ccccc1 (configuration not stated) | -0.2%

Experiment: NCI Yeast Anticancer Drug Screen. Data for the mec2-1 strain (AID 157)
Settings: S. cerevisiae mec2-1 strain, at 50.0 µM, hits give high values
Method in brief: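 Growth inhibition is read against vehicle-treated controls after compound exposure of the mec2-1 yeast strain, which is defective in DNA damage repair or cell cycle control.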

SMILES | growth inhibition [%]
Cc1ccc(S(=O)(=O)C23N=NC(C)(C)C2C2CCC3C2)cc1 (configuration not stated) | -12
Cc1cc(=O)oc2c(-c3ccccc3)nnc(Cl)c12 | 15
O=C1CCC2(c3ccccc3)Nc3ncccc3N12 (configuration not stated) | 2.8
CCOc1nc(C)cc(C(=O)OC)c1C#N | 15.7
CC(=O)Nc1ccc(/C=N/Nc2c3ccccc3nc3ccccc23)cc1 | 13.8
COc1c2c(cc3c1[C@@H]1Oc4c(ccc(O)c4CC=C(C)C)[C@@H]1CO3)OC(C)(C)C=C2 | 52.7
C=CS(=O)(=O)CCCCCCCCCCCCCC | 27.6
Cc1nc(N)c2c(n1)C(Cc1ccccc1)N(C(=O)c1ccccc1)C2 (configuration not stated) | -4.3
CC(=O)Oc1c(C)cc2c(c1C)C(C)CN2C(C)=O (configuration not stated) | -33.8
Cc1c(N(C)C)ccc2c(=O)c3cccc(CC(=O)O)c3oc12 | 21.7
COc1cc2c(cc1OC)C(c1ccccc1CCCCl)=NCC2 | -4
CC1(C2(C)SCCS2)SCCS1 | 2.9
ON=C1CCN(c2ccccc2)CC1 | -30.5
N/N=C(\c1ccccc1)C(Nc1ccccc1)c1ccccc1 (configuration not stated) | -3.95
CCC(O)C(CC)[N+](=O)[O-] (configuration not stated) | -17.4
CCCCCCCCCCCCOc1ccc(Sc2ccc([N+](=O)[O-])cc2)cc1 | 2.55
CC(C(=O)c1ccncc1)c1ccccn1 (configuration not stated) | 6.65
Cc1cccc(N2CCN(S(C)(=O)=O)CC2)c1 | 6.85
CC(O)(C#Cc1ccccc1)c1nc2ccccc2s1 (configuration not stated) | -5
CCc1ccc[n+](CCc2c[nH]c3ccccc23)c1 | -0.45

SMILES | growth inhibition [%]
O=C(O)C(Cc1cccs1)C(=O)OCCc1ccccc1 (configuration not stated) | -6.45
COc1ccc(NC(=S)NN=C(C)c2cccc(C(C)=NNC(=S)Nc3ccc(OC)cc3)n2)cc1 | -23.1
O=[N+]([O-])c1ccc(CCCCCc2ccccc2)cc1 | -17.6
CC1=Nc2cc(C)c(C)cc2N2C1=CC1=C(C(=O)c3cc4ccccc4cc3C1=O)C2C (configuration not stated) | 9.8
CCCCCOc1ccc(C2=C(c3ccccc3)C(=O)C(c3ccccc3)=C2c2ccccc2)cc1 | 12.3
CC(C)=C1CCC(CN2CCCC2)C1=O (configuration not stated) | 13.4
Cc1[nH]c2ccccc2c1C(c1ccccc1O)c1c(C)[nH]c2ccccc12 | 23.4
O=C1O/C(=C/c2ccc(O)cc2)c2ccccc21 | -26.9
CN(c1ccccc1)c1nc(=[N+](C)C)ss1 | 26.5
CCN(CC)CCOCCO | -16
O=C(CC(=O)CC(O)(C(F)(F)F)C(F)(F)F)CC(O)(C(F)(F)F)C(F)(F)F | 65.1
O=C(O)C(CO)NC(=O)C1CCCN1C(=O)OCc1ccccc1 (stereo not drawn) (Cbz-Pro-Ser-OH; configuration not given here) | -17.8
CCOC(CN(Cc1ccccc1)CC(OCC)OCC)OCC | 8.15
COc1cccc(NC(=O)CC(=O)N2N=C(n3ccc4ccccc43)CC2c2ccccc2)c1 (configuration not stated) | -11.4
CC(=O)c1cccc(C(C)=O)c1N=Cc1ccc(Cl)cc1 | -27.9
O=S(=O)(Cl)C1c2ccccc2-c2ccccc21 | 20.1
CCCCCC/C(C=O)=C\c1ccccc1 | 17.6
O=S(=O)(O/C(=C(\OS(=O)(=O)C(F)(F)F)c1ccccc1)c1ccccc1)C(F)(F)F | -20.2
C=CCNCc1cc(Cl)cc(Cl)c1O | -4.4
CC(=O)N(CCc1ccccc1)C(C)(C#N)c1ccccc1 (configuration not stated) | 4
